From PubChem
Compounds with a hit are over-represented: about 9.4% of the library has one in this group of screens.
ELG1 genotox = qHTS screen for small molecules that induce genotoxicity in human embryonic kidney (HEK293T) cells expressing luciferase-tagged ELG1 | HEK293T ELG1-luciferase reporter, luminescence, 16 h | Potency, µM (doses to about 46 µM), hits mostly activators | 330,000 compounds, 1.3% hits; also: nearly all actives have a fitted effect of over 60% in size
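Genotoxicity was scored as increased ELG1-luciferase reporter signal, measured by ONE-Glo luminescence (30 min, room temperature). Compound or vehicle exposure of the HEK293T reporter cells lasted 16 hr at 37°C.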
ELG1 repair inh = qHTS screen for small molecules that inhibit ELG1-dependent DNA repair in human embryonic kidney (HEK293T) cells expressing luciferase-tagged ELG1 | HEK293T ELG1-luciferase reporter, luminescence, 16 h; DNA damage induced by 5-fluorouridine | Potency, µM (top dose mostly 46.1 µM), hits mostly inhibitors | 330,000 compounds, 2.3% hits | AID 504467, 2011; also: nearly all actives have a fitted effect of over 55% in size
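DMSO vehicle served as the neutral condition. Each well held 2,000 cells given 5-fluorouridine plus compound; after 16 hr at 37 °C/5% CO2, ONE-Glo was added and luciferase measured 30 min later.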
SMN2 splice up = qHTS Assay for Enhancers of SMN2 Splice Variant Expression; HEK293 SMN2-luciferase splicing reporter, luminescence, 30-36 h; Potency, µM (titrated, usually from 46.1 µM), usual class: activators; 210,000 compounds, 2.8% hits; also: nearly all actives have a fitted effect of over 55% in size
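qHTS luciferase splicing reporter: luminescence rises when SMN2 exon 7 is included in transfected HEK293 cells. Compound exposure lasted 30-36 h at 37C, with 4.5 mM final sodium butyrate as control, followed by a ONE-Glo read.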
Rab9 promoter act = qHTS Assay for Rab9 Promoter Activators. Huh7 Rab9 promoter-luciferase reporter, luminescence, 24 h. Potency, µM (highest dose often 9.22 µM), most hits filed as activators. 320,000 compounds, 2.8% hits. AID 485297, 2010; also: nearly all actives have a fitted effect of over 60% in size
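Cell-based reporter: Huh7 stable for Rab9 promoter-driven luciferase, plated in reduced-serum medium with 10% FBS at 1500 cells/well, compound-treated 24 h at 37 °C, luminescence read after 10 min reagent.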
NPC1 prom act = qHTS Assay for NPC1 Promoter Activators; Huh7 NPC1 promoter luciferase reporter, 24 h; Potency, µM (top dose mostly 9.22 µM), hits mostly activators; 320,000 compounds, 2.4% hits; AID 485313, 2010; also: nearly all actives have a fitted effect of over 60% in size
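Stably transfected Huh7 (NPC1 promoter→luciferase), 1500 cells/well in Opti-MEM + 10% FBS, 2 h settle, then compound 24 h at 37 °C. Luminescence after 10 min with Amplite reagent.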
FLuc counter = qHTS profiling assay for firefly luciferase inhibitor/activator using purifed enzyme and Km concentrations of substrates (counterscreen for miR-21 project); 360,000 compounds, 6.9% hits; Potency, µM (series often up to 57.5 µM), actives largely listed as inhibitors; AID 588342, 2011; purified FLuc, Km substrates, luminescence inhibition; also: nearly all actives have a fitted effect of over 55% in size
Target sequence (P08659 whole entry, looked up): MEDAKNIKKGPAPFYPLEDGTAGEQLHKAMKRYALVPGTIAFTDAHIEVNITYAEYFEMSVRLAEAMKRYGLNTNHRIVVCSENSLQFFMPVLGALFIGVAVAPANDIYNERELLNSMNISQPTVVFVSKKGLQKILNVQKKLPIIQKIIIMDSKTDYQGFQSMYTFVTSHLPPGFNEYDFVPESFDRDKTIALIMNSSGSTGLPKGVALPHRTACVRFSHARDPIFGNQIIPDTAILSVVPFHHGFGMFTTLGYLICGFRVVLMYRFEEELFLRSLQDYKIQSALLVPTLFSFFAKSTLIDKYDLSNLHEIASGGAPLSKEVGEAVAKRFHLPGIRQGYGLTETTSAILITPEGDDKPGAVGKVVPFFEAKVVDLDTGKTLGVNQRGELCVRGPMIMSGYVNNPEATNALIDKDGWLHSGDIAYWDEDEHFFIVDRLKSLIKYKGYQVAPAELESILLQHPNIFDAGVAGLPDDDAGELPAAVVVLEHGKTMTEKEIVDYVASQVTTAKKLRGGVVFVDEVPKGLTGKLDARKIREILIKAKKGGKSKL
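Purified P. pyralis luciferase, 10 nM final, with Km-level 10 uM D-luciferin and 10 uM ATP in 50 mM Tris acetate pH 7.5, 10 mM Mg acetate, 0.01% Tween-20, 0.05% BSA; 6-point qHTS titration about 60 µM downward; luminescence read.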
Numbers stand for hits; n = inactive; u = inconclusive; x = no result shown; [ ] = dose if it differs, or a comment. Calls follow the shape of the dose curve; as a rule, active = well fitted curve in the direction sought with a large enough effect; inconclusive = small, poorly fitted or top-dose-only effect, or another doubt; inactive = no such curve, though single readings can be large; an effect the other way counts as inactive or inconclusive.

SMILES	ELG1 genotox	ELG1 repair inh	SMN2 splice up	Rab9 promoter act	NPC1 prom act	FLuc counter
COC(=O)c1ccc(-c2cc(C(=O)O)c3cc4c(cc3n2)OCCO4)cc1	u	u	n	n	n	4.8µM
COc1ccc(/C=C2/N=C3CCCCCN3C2=O)cc1	u	u	n	n	n	17µM
COc1cc([N+](=O)[O-])ccc1-c1ccc(/C=N\n2cnnc2)o1	n	n	x	n	n	n
CC(=O)c1ccc(N2C(=O)Nc3ccccc3S2(=O)=O)cc1	x	x	x	x	x	n
CC(=O)Oc1ccc(C(=O)Nc2cccc(NC(=O)c3ccco3)c2)cc1	n	n	x	n	n	15µM
CCCc1c(C)c2ccc(O)c(CN3CCN(c4ccc(F)cc4)CC3)c2oc1=O	x	x	x	x	x	n
CCCC(C)NC(=O)c1sc2nc3n(c(=O)c2c1C)CCC3 (stereo unspecified)	n	n	u	n	n	n
O=C(Cc1ccccc1)N/N=C/c1ccc(OCC(=O)Nc2ccccc2)cc1	n	u	n	n	n	n
Cc1cccn2cc(CSc3ccccc3N)nc12	6.5µM	u	u	2.5µM	2.2µM	6µM
COc1cccc(CNC(=O)CN2C(=O)N(c3c(C)cccc3C)S(=O)(=O)c3ccccc32)c1OC	x	x	x	x	x	n
O=C(c1cc(-c2ccccc2)on1)N1CCCCCC1	2.31µM	u	x	3.55µM	1.41µM	9.53µM
O=C(/C=C/c1c(F)cccc1Cl)Nc1ccncc1	n	u	n	u	n	7.6µM
O=C(COc1ccc([N+](=O)[O-])cc1)N/N=C/c1cc([N+](=O)[O-])ccc1N1CCOCC1	n	18µM	n	n	n	n
O=C(CSc1nc2cc3ccccc3cc2[nH]1)Nc1cccc(C(F)(F)F)c1	x	x	n	x	x	n
O=C(O)c1oc(C(=O)O)c(C(=O)O)c1C(=O)O	x	x	n[9.22 µM]	x	x	x
CC(C)Cn1c(SC(C)C(=O)Nc2ccc(N3CCOCC3)cc2)nc2ccccc21 (stereo unspecified)	n	n	n	n	n	u
Cc1cccc(NC(=O)c2cc3ccccc3o2)c1	20.6µM	u	12.6µM	1.41µM	1.26µM	3.79µM
COc1ccc2c(c1)NC(c1ccc(OCC(C)C)cc1)=NC(c1ccncc1)=N2	x	x	n	x	x	n
Cc1c(C(=O)N2CCCCCC2)c(S(=O)(=O)N(Cc2ccccc2)C(C)(C)C)c(C)n1C	x	x	x	x	x	n
CCC(=O)Nc1ccc(S(=O)(=O)N2CCC(c3nc4ccccc4[nH]3)CC2)cc1	n	18µM	x	n	n	n
CCN(C(=O)COc1ncnc2scc(-c3ccc(F)cc3)c12)C1CCS(=O)(=O)C1 (stereo unspecified)	18.4µM	n	n	n	n	n
Cn1c(=O)n(C)c2cc(S(=O)(=O)NCc3ccccc3)ccc21	n	u	n	n	n	n
CN1\C(=C/C=C/C=C/C=[N+](C)C)C(C)(C)c2ccccc21	n	n	n	n	n	8.5µM
Cc1cc(C)cc(NC(=O)c2ccc(CSc3nnc(C)s3)cc2)c1	n	u	n	n	n	7.6µM
Cc1cccc(NC(=O)c2sc3nc4c(cc3c2N)CN(C(C)C)CC4)c1	x	x	n	x	x	n
SMILES	ELG1 genotox	ELG1 repair inh	SMN2 splice up	Rab9 promoter act	NPC1 prom act	FLuc counter
Cc1ccccc1C(=O)NCC(c1cccnc1)N1CCc2ccccc21 (stereo unspecified)	x	x	x	x	x	n
COc1cccc(C(=O)/C=C/Nc2ccc(NC(C)=O)cc2)c1	u	u	13µM	4µM	u	9.5µM
Cn1c(=O)n(CCOc2ccc([N+](=O)[O-])cc2)c2ccccc21	n	n	x	n	n	u
COC(=O)Cc1ccc(NC(=O)c2ccc(C)c(C)c2)cc1	5.2µM	u	u	2.5µM	u	3µM
Cc1nc2ccccc2n1CCc1nc2c3ccccc3nc(SCc3ccc(C#N)cc3)n2n1	x	x	x	x	x	n
O=C(Nc1cc(S(=O)(=O)N2CCOCC2)ccc1N1CCOCC1)c1ccc([N+](=O)[O-])s1	n	21µM	x	x	x	x
CSc1ncccc1C(=O)Nc1ccc2nc(C)sc2c1	n	u	x	n	n	16.9µM
O=S(=O)(c1ccc(F)cc1)N1CCC(n2c(C(F)(F)F)nc3cccnc32)CC1	x	x	x	x	x	n
O=C(Cc1ccccc1)Nc1ccc(NC(=O)c2ccco2)nc1	u	u	u	2.5µM	2.2µM	17µM
Cc1cccc(C(=O)OCC(=O)NC23CC4CC(CC(C4)C2)C3)c1O	n	u	x	x	x	x
CC(C)Cc1cc(C(=O)Nc2ccc3c(c2)OCO3)no1	4.6µM	u	16µM	3.2µM	3.2µM	5.4µM
Cc1ccc(NC(=O)CSc2nsc(SCC(=O)Nc3ccc(C)cc3C)c2C#N)c(C)c1	n	n	x	n	n	n
Cc1c(C(=O)N(C)CCC#N)oc2ccc(S(=O)(=O)N3CC(C)CC(C)C3)cc12 (stereo unspecified)	n	7.3µM	x	n	n	n
O=C(Nc1cccc(NC(=O)c2ccco2)c1)c1ccc([N+](=O)[O-])cc1	n	12µM	x	n	n	n
COc1ccc(-c2cc(C(=O)N3CCCCCC3)no2)cc1	4.61µM	u	x	0.447µM	0.398µM	1.9µM
Cc1nn(C)c2c1c(C(F)(F)F)cc(=O)n2C(C)C(=O)NCCc1ccc(Cl)cc1 (stereo unspecified)	x	x	x	x	x	n
Cc1ccc(C2CCN(C(=O)Nc3ccc(F)cc3)C2)cc1 (stereo unspecified)	u	u	x	u	u	24µM
COc1ccc(OCc2cc(C(=O)NC(C)Cc3cccnc3)no2)c(Cl)c1 (stereo unspecified)	n	n	x	n	n	13.5µM
Cn1c2ccccc2c2nnc(NN)nc21	n	n	x	n	n	n
Cc1cc(C)c2sc(N3CCN(C(=O)C4CC4)CC3)nc2c1	x	x	x	x	x	12µM
CCN(CC)c1ccc(/C=N/NC(=O)CC(C)C)cc1	n	n	x	n	n	u
COc1ccc(C(=O)/C=C/Nc2ccc(NC(C)=O)cc2)cc1OC	n	n	n	n	n	u
CN1CC(O)C2=CC(=O)C(=O)C=C21 (stereo unspecified)	x	x	n	x	x	x
Cc1ccc(-c2csc3nc[nH]c(=S)c23)cc1	n	u	n	n	n	n
CCc1nnc(/N=C/c2c(O)n(-c3ccc(Cl)cn3)c(=O)c3ccccc23)s1	n	n	n	n	n	2.7µM
O=C1Nc2cc(Cl)c(Cl)cc2N(O)N1c1cccc(Cl)c1	n	n	n	n	n	n
CC(/C=N/NC(=O)CSc1ccccn1)=C\c1ccc(C(C)C)cc1	u	u	u	n	u	u
O=C(C#Cc1ccccc1)Nc1cccc(F)c1	n	u	x	n	n	4.26µM
CN(C)c1ccc(/C=N\NC(=O)c2cnc3ccccc3c2)cc1	x	x	n[9.22 µM]	x	x	x
